Test [1] is described as follows: antimalarial activity against Dd2 strain (AID 2302;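 active means growth inhibition above 50% at the single 2 µM test dose, taken to imply half-maximal potency below 2 µM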;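 further: 0% = DMSO untreated growth and 100% = chloroquine plus artemisinin killed control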). To be noted: P. falciparum Dd2 in RBCs, LDH growth readout, 72 h; at 2 µM; stronger effect = higher value.
The nature of test [2]: HepG2 cytotoxicity, primary screen, cytotoxicity control for P. falciparum antimalarial project, cell-based, ATP luminescence (AID 2303;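 active means inhibition above 50%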;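 further: 0% = DMSO wells and 100% = digitonin-killed cells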). To be noted: HepG2 viability, 24-48 h, at 10 µM, stronger effect = higher value.
For test [3], the target named is L-lactate dehydrogenase (Plasmodium falciparum (isolate CDC / Honduras)) (UniProt Q27743). In words: PfLDH activity inhibition – cell lysate, 3D7 strain, counter-screen for P. falciparum growth inhibition project (AID 2304).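 Further: 0% = vehicle and 100% = reference inhibitor.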 As to conditions: P. falciparum 3D7 crude extract, LDH APAD/NBT absorbance; at 2 µM; stronger effect = higher value. In general terms: Counterscreens check selectivity or assay interference.

The nature of test [4]: inhibition of 3D7 malaria parasite growth – strain 3D7 (AID 2306).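 Further: 0% = DMSO wells and 100% = chloroquine plus artemisinin control wells.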 To be noted: P. falciparum 3D7 erythrocytic growth, LDH absorbance, 72 h; at 2 µM; stronger effect = higher value.
The target of test [5] is Calcium-dependent protein kinase 1 (Plasmodium falciparum (isolate 3D7)) (UniProt P62344). As to the kind of experiment: PfCDPK1 kinase inhibitors, biochemical, TCAMS library (AID 1159585; cut-off not given, nearly all actives have IC50 up to about 0.98 µM;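 further: inhibitors leave more ATP so luminescence rises with inhibition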). To be noted: recombinant PfCDPK1, Kinase-Glo ATP depletion luminescence. For orientation: In Kinase-Glo more light means more ATP remaining.
Test [6] addresses Plasmodium falciparum protein kinase 6 (PK6, PF3D7_1337100) (UniProt Q8IDW1). As to the kind of experiment: PfPK6 kinase inhibitors, biochemical, TCAMS library (AID 1159586). To be noted: recombinant PfPK6, Kinase-Glo ATP depletion luminescence.
Test [7] deals with Protein kinase 7 (PK7), Plasmodium falciparum 3D7 (PF3D7_0213400) (UniProt Q7YTF7). In words: inhibition of Plasmodium PK7 catalytic activity – biochemical, TCAMS antimalarial set, Kinase-Glo luminescence (AID 1159587). To be noted: recombinant PfPK7, Kinase-Glo ATP depletion luminescence.
The target in test [8] is Calcium-dependent protein kinase 4 (Plasmodium falciparum (isolate 3D7)) (UniProt Q8IBS5). In words: PfCDPK4 kinase inhibitors, biochemical, TCAMS library (AID 1159588; cut-off not given, nearly all actives have IC50 up to about 0.91 µM). To be noted: recombinant PfCDPK4, Kinase-Glo ATP depletion luminescence.

Unmarked numbers belong to inactive results. For part of these data: Potency and affinity values are given separately. Calls of active or inactive are those of the source. Unless noted, how the calls were made is not given here.

The source of these data is PubChem BioAssay.

What is called inhibition is the relative decrease from the control value, in per cent.

Calcium-dependent protein kinase 1 (Plasmodium falciparum (isolate 3D7)), sequence (P62344 whole entry, looked up): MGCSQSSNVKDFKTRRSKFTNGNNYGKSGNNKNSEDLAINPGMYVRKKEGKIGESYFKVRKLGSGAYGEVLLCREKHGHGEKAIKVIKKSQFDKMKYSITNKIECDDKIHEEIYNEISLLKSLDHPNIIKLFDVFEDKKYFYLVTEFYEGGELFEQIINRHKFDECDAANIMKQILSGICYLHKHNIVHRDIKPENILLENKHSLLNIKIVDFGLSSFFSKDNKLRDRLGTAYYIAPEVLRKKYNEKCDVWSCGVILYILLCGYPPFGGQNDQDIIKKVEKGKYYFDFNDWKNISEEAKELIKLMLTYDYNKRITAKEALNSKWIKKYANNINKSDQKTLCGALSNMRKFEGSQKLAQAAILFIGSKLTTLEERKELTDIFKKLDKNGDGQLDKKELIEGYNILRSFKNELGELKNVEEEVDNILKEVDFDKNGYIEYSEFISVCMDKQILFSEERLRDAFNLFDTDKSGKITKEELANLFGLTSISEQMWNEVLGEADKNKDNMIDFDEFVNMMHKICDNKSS
Protein kinase 7 (PK7), Plasmodium falciparum 3D7 (PF3D7_0213400), sequence (Q7YTF7 1-343): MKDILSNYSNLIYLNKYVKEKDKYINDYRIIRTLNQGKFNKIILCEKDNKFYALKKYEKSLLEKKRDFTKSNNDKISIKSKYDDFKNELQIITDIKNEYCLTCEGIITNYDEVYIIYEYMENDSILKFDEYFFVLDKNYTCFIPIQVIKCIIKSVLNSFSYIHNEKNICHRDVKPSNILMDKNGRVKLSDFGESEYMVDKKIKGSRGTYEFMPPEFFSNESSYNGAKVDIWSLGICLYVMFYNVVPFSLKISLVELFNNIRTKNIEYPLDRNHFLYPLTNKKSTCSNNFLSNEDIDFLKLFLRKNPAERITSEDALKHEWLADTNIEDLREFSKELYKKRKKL
L-lactate dehydrogenase (Plasmodium falciparum (isolate CDC / Honduras)), sequence (Q27743 whole entry, looked up): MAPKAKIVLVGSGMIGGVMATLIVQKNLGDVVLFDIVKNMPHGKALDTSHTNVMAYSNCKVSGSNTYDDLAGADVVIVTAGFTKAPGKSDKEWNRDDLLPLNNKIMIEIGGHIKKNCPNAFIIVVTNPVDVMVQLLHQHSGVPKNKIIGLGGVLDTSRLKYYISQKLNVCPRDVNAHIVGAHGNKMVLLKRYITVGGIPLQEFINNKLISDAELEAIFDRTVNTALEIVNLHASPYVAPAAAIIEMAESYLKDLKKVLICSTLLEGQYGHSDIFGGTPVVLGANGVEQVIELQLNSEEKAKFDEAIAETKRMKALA
Plasmodium falciparum protein kinase 6 (PK6, PF3D7_1337100), sequence (Q8IDW1 1-305): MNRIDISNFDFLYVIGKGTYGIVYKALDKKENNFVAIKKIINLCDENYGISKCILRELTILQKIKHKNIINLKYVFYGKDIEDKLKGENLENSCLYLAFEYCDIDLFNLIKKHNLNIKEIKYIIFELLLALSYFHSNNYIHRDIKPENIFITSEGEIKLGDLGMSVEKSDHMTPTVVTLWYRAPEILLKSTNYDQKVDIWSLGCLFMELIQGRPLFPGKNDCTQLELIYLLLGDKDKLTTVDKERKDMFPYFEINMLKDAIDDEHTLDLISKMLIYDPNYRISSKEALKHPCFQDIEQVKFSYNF
Calcium-dependent protein kinase 4 (Plasmodium falciparum (isolate 3D7)), sequence (Q8IBS5 whole entry, looked up): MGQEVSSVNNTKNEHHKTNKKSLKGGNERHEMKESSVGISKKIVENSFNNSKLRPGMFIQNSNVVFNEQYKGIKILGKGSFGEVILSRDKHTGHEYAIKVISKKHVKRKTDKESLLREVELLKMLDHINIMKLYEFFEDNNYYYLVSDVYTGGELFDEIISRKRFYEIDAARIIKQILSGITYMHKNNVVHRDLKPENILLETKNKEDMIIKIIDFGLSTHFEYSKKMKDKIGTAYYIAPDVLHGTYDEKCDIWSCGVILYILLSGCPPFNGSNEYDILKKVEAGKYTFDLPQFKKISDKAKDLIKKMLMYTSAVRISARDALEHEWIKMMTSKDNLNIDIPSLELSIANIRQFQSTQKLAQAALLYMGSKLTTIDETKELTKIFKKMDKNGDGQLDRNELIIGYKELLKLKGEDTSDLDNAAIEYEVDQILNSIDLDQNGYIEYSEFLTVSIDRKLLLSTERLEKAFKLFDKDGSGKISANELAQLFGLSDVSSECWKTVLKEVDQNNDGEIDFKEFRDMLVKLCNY

As for `O=C1CC(C(=O)O)CC(=O)N1`, the growth inhibition in test [1] is 88% (active); in test [4], 94% (active). Moreover, the inhibition in test [2] was -3%; in test [3] it was 6%. Besides, the outcome in test [5], in test [6], in test [7] and in test [8] was inactive.

Consider `O=C(Nc1ccc(-c2cccc(-c3nc4ccccc4[nH]3)c2)cc1)Nc1ccc(Cl)c(Cl)c1`, for which the growth inhibition is 80% (active) in test [1] and 101% (active) in test [4]. Besides, the inhibition in test [2] was 61% (active); in test [3], -2%. Moreover, the outcome in test [5], in test [6], in test [7] and in test [8] was inactive.

For the compound `Cc1cc(NC(=O)Nc2ccc(Cl)cc2F)c2ccccc2n1`, the values for the growth inhibition in test [1] and in test [4] were 71% (active) and 100% (active), respectively. In addition, the inhibition in test [2] was 10%; in test [3], 2%. Besides, the outcome in test [5], in test [6], in test [7] and in test [8] was inactive.

With `O=C(/C=C/c1ccc(Cl)c(Cl)c1)NCCCCCN1CCN(C(=O)Nc2cccc(F)c2)CC1`, the growth inhibition in test [1] is 1%; in test [4], 91% (active). The inhibition was 12% in test [2] and -1% in test [3]. Also, the outcome in test [5], in test [6], in test [7] and in test [8] was inactive.

As for `O=C1OC2(CCN(C(=O)c3ccc(-n4cnnn4)cc3)CC2)CN1Cc1ccc(Cl)c(Cl)c1`, the growth inhibition was 70% (active) in test [1] and 97% (active) in test [4]. Besides, the inhibition in test [2] was 11%; in test [3], -7%. Moreover, the outcome in test [5], in test [6], in test [7] and in test [8] was inactive.

Consider `COc1cc(NC(=O)/C=C/c2cc3ccccc3n2C)ccc1OCCN(C(C)C)C(C)C`, for which the growth inhibition in test [1] was 68% (active); in test [4] it was 99% (active). For the same compound, the inhibition in test [2] was 16%; in test [3] it was 4%. Moreover, the outcome in test [5], in test [6], in test [7] and in test [8] was inactive.

Take `Cc1ccc(-n2c(=O)c3cccnc3n2CC(=O)Nc2cccc(C)c2C)cc1`: the growth inhibition was 20% in test [1] and 96% (active) in test [4]. The inhibition in test [2] is 9%; in test [3], -3%. For the same compound, the outcome in test [5], in test [6], in test [7] and in test [8] was inactive.

In the case of `O=C1c2ccccc2CN1CCCN1CCC(Oc2ccc(F)cc2)CC1`, the growth inhibition is 1% in test [1] and 97% (active) in test [4]. For the same compound, the inhibition in test [2] was 14%; in test [3], 3%. The outcome in test [5], in test [6], in test [7] and in test [8] was inactive.

In the case of `O=C(NCC1CCC(CNCCCc2ccccc2)CC1)c1cc(Cl)cc(Cl)c1` (centres undefined), the growth inhibition in test [1] is 13%; in test [4], 89% (active). The inhibition in test [2] is 58% (active); in test [3], -1%. Further, the outcome in test [5], in test [6], in test [7] and in test [8] was inactive.

Turning to `CN1CCN(CC2(Nc3nccc(NCc4ccc(Cl)cc4Cl)n3)CCCCC2)CC1`, the growth inhibition was 58% (active) in test [1] and 98% (active) in test [4]. The inhibition in test [2] was 98% (active); in test [3] it was 0%. The outcome in test [5], in test [6], in test [7] and in test [8] was inactive.

On to `O=C(NCC1CCC(C(=O)NC2CCCc3ccccc32)CC1)c1ccc(O)c(-c2cccc([N+](=O)[O-])c2)c1` (centres undefined), for which the growth inhibition is 97% (active) in test [1] and 99% (active) in test [4]. Besides, the figures for the inhibition in test [2] and in test [3] were 2% and -2%, respectively. Moreover, the outcome in test [5], in test [6], in test [7] and in test [8] was inactive.

Take `COc1ccc2nccc([C@@H](O)CN3CCC(NC(=O)/C=C/c4cc(F)cc(NC(C)=O)c4)CC3)c2c1`: the growth inhibition in test [1] was 49%; in test [4], 97% (active). The values for the inhibition in test [2] and in test [3] were 7% and 5%, respectively. For the same compound, the result in test [5], in test [6], in test [7] and in test [8] was inactive.

Regarding `CC(C)Cn1cc(C2CCN(CCN3CCC(CNC(=O)c4ccc(NC(=O)c5ccc(Cl)cc5)cc4)CC3)CC2)c2ccccc21`, the growth inhibition in test [1] was 99% (active); in test [4], 101% (active). Besides, the values for the inhibition in test [2] and in test [3] were 28% and -2%, respectively. Also, the result in test [5], in test [6], in test [7] and in test [8] was inactive.

For `CC(C)NCc1ccc(-c2cccc(NC(=O)c3cccc(C#N)c3)c2)cc1`, the values for the growth inhibition in test [1] and in test [4] were 78% (active) and 100% (active), respectively. Besides, the values for the inhibition in test [2] and in test [3] were 9% and -6%, respectively. For the same compound, the outcome in test [5], in test [6], in test [7] and in test [8] was inactive.

As for `O=S(=O)(NCCN1CCCC1)c1ccc(-c2ccc(CNCc3ccc(F)cc3)cc2)cc1F`, the growth inhibition is 21% in test [1] and 82% (active) in test [4]. The inhibition was 40% in test [2] and 2% in test [3]. Also, the result in test [5], in test [6], in test [7] and in test [8] was inactive.

Consider `CCOc1cc(NCCCNc2ncc([N+](=O)[O-])cc2C)nc2ccccc12`, for which the growth inhibition in test [1] is 64% (active); in test [4], 84% (active). Besides, the inhibition in test [2] was 10%; in test [3] it was 2%. In addition, the outcome in test [5], in test [6], in test [7] and in test [8] was inactive.

For the compound `CC(C)Cc1cn(-c2nc(-c3nc4ccccc4[nH]3)cs2)c2ccncc12`, the growth inhibition in test [1] was 99% (active); in test [4], 102% (active). Besides, the inhibition in test [2] was 34%; in test [3], -2%. In addition, the outcome in test [5], in test [6], in test [7] and in test [8] was inactive.

Consider `c1cc(-c2ccc(CNC3CC3)cc2)cc(-c2nc3ccccc3[nH]2)c1`, for which the results for the growth inhibition in test [1] and in test [4] were 8% and 96% (active), respectively. Also, the inhibition in test [2] is 17%; in test [3], 1%. Besides, the result in test [5], in test [6], in test [7] and in test [8] was inactive.
